Most compounds without a hit are left out; they make up all but 3.9% or so of the library.
TROY signal inh – inhibitors of TROY-dependent NF-kB signaling. AID 1347056. inhibition, % at 10 µM. Q293 LMP1-TROYcd NF-kB luciferase reporter, 4 h. 0.98% of 360,000 active;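 active = compounds whose plate-normalised and pattern-corrected inhibition of the luciferase reporter signal at the single screening dose is 50% or more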
HIF-2a inh – blocks HIF-2a reporter activity | 0.72% of 360,000 active | AID 624352 | inhibition, % at 18.8 µM | 786-0 RCC cells HIF-2a reporter, luciferase luminescence, overnight;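 active = inhibition of the luminescence signal of 40% or more relative to plate controls, in a single-dose primary screen at 18.75 µM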
Peg3 prom inh – reduces Peg3 promoter-driven luciferase expression in HeLa. 1.7% of 360,000 active. AID 588405. HeLa PEG-Prom luciferase reporter, luminescence, overnight. inhibition, % at 20 µM;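 active = inhibition of at least 50% at 20 µM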
TWEAK Fn14 block – blocks TWEAK-Fn14 interaction in a reporter cell assay; TWEAK-stimulated Fn14 reporter cells, luciferase luminescence, 8 h; inhibition, % at 10 µM; 2% of 360,000 active; in the data active = inhibition above about 50%
CF NFkB inh – cystic fibrosis NF-kB activation inhibition; AID 588850; inhibition, % at 5 µM; 0.86% of 360,000 active; KKLEB NF-kB-GFP reporter, PAF-induced, GFP fluorescence overnight;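 active = at least 50% inhibition at 5 µM, scaled per plate between neutral and stimulator controls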;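 note: PAF is a Pseudomonas aeruginosa culture filtrate used as stimulus; plate controls were PAF-stimulated DMSO wells for no effect and unstimulated DMSO wells for full effect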
KKLEB cytotox – counter-screen for CF NF-kB inhibitors: cytotoxicity | 0.36% of 360,000 active | KKLEB CF airway cells viability, ATPlite luminescence, overnight; hits give low values; cells stimulated with P. aeruginosa culture filtrate | activity change (cytotoxicity), % at 5 µM;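 active = corrected activity change at or below -50% at 5 µM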
An asterisk follows results filed as active; x = no result shown.

SMILES	TROY signal inh	HIF-2a inh	Peg3 prom inh	TWEAK Fn14 block	CF NFkB inh	KKLEB cytotox
Cc1ccc(C)c(NC(=O)c2ccccc2NS(=O)(=O)c2cc([N+](=O)[O-])ccc2C)c1	55*	2	22	58*	33	-44
Cc1cc(C)n(-c2ccc(C(=O)Nc3ccc(C)c(S(=O)(=O)N(C)C)c3)cc2)n1	20	-8	20	53*	6	3
N#Cc1c2ccc(OCC(=O)NCc3ccco3)cc2n2ccccc12	7	9	21	12	-7	-9
CN(C)CCOc1ccc(/C(=C(/CCCl)c2ccccc2)c2ccccc2)cc1	15	-8	74*	-9	21	1
O=C(NCc1ccccc1F)c1ccc(S(=O)(=O)N2CCCC2)cc1	12	3	2	10	8	1
CC1=CC(C)(C)N=C(Nc2nc(C)c3cc(C)cc(C)c3n2)N1	25	-11	61*	-54	-13	18
CCc1ccc2[nH]c(=O)c(CN(Cc3ccccc3)C(=O)Nc3ccccc3OC)cc2c1	55*	1	10	26	3	8
CCN(CC)S(=O)(=O)c1ccc(C)c(C)c1	1	15	12	18	1	-1
CCOC(=O)C1=C(c2ccccc2)NC(SCC(=O)Nc2ccccc2C)=C(C#N)C1c1ccco1 (stereo unspecified)	8	21	24	51*	-12	8
O=c1c2ccccc2nc(/C=C/c2ccccc2)n1CCCO	-19	-18	-31	-14	2	1
O=C(Nc1nc2ccccc2[nH]1)c1cc(F)cc(F)c1	-8	-263	-365	-6	-20	6
COc1cc(/C=C/C(=O)OCC(=O)N2CC(=O)Nc3ccccc32)ccc1O	3	20	6	2	9	0
COc1ccc(N/C(N)=N/c2nc(C)cc(C)n2)cc1	-4	-8	5	-50	-32	0
OCCCNc1ncnc2sc3c(c12)CCN(Cc1ccccc1)C3	36	5	10	69*	4	-9
Cc1ccccc1Nc1nc(Nc2ccccc2C)nc(SC2=NCCS2)n1	18	-21	23	71*	16	-2
COc1ccc(-c2nc(-c3cccnc3)no2)cc1OC	-31	-186	-193	84*	5	0
CC(=O)OCCNc1cc(N2CCN(C)CC2)c2noc3c2c1C(=O)c1ccccc1-3	-16	-5	3	-8	-165	-2
CCC1CSC(Nc2ccc(C(=O)/C=C/c3cccc(C)c3)cc2)=N1 (stereo unspecified)	-11	-84	-29	52*	24	-15
COc1ccc(N(Cc2ccccc2)C(=O)CSc2nnc(Cn3nnc4ccccc43)o2)cc1	20	16	20	-4	7	0
COc1ccc(-c2cc3cc(F)ccc3cn2)cc1	-55	-183	-217	24	-2	4
COc1ccccc1C(=O)NC(=O)COC(=O)Cc1ccc(F)cc1	11	11	-5	3	9	-8
COc1ccc(OCC(=O)NNc2nc3ccccc3s2)cc1	79*	-6	-5	4	-3	14
N#Cc1c(N)n(C2OC(CO)C(O)C2O)c2ncnc(N)c12 (stereo unspecified)	62*	71*	96*	101*	89*	-62*
CC(C)C[C@H](NC(=O)c1nc[nH]c1C(=O)N1CCC(C)CC1)C(=O)OC(C)(C)C	-6	15	9	-14	24	4
COc1ccccc1/C=C1\CCCC2=C1Nc1nnnn1C2c1ccccc1OC (stereo unspecified)	13	26	101*	12	46	-12
SMILES	TROY signal inh	HIF-2a inh	Peg3 prom inh	TWEAK Fn14 block	CF NFkB inh	KKLEB cytotox
O=C1C=C(Nc2ccc(Cl)cc2)CC(c2ccco2)C1 (stereo unspecified)	x	7	5	56*	-2	12
CC(Oc1ccccc1Cl)C(=O)/C=C/N(C)C (stereo unspecified)	1	2	1	-3	1	-14
CCC(=O)Nc1ccc(C(=O)CSc2nc(N)cc(N)n2)cc1	-4	14	12	-11	-12	8
CCOC(=O)c1c(-c2ccccc2)csc1/N=C/C1C(=O)CCCC1=O	28	3	-7	26	5	0
Cc1cc(/C=C\c2ccc3cc(N(C)C)ccc3[n+]2C)c(C)n1-c1ccccc1	0	28	64*	44	-37	-14
Cc1ccc(C(=O)N2c3ccccc3CC2C)o1 (stereo unspecified)	-30	-261	-305	9	-8	3
CN(C)c1ccc(C2CC(=O)OC3=C2C(=O)CC(C)(C)C3)cc1 (stereo unspecified)	6	4	13	1	-17	6
O=C(c1cccc(C(F)(F)F)c1)N1CCC(=O)N(C(CO)Cc2ccccc2)CC1 (stereo unspecified)	4	6	5	1	-7	-10
COc1ccc(C(=O)NCCSc2ccccn2)cc1	11	-71	-78	65*	-6	4
Cc1cc(-c2ccccc2)n(-c2cc(N/N=C/c3ccccc3O)ncn2)n1	42	47*	45	69*	74*	-54*
O=C(Nc1nc(-c2ccccc2)c(C(=O)c2ccccc2)s1)c1ccc(S(=O)(=O)N2CCCC2)cc1	35	15	31	72*	17	17
CCN(CC)CCNc1ccc(CO)c2sc3ccccc3c(=O)c12	-29	43*	58*	-50	-58	-4
Cc1nc(C(=O)Nc2ccccc2Cl)cc2c1[nH]c1ccccc12	-6	-39	85*	-22	28	-21
